Consider 26 compounds from the supplement of paper PMC10037445.

In test [1] the test system is RAW-Dual. Briefly: NF-kB SEAP reporter activity, fold change vs agonist alone; higher = enhanced NF-kB activity. In short, it runs like this:
(§1)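 Reporter activity is given as fold change relative to agonist-alone wells. To measure it, 50 nL of library stock was pin-tooled onto RAW-Dual macrophages (50,000 cells/well, DMEM, 384-well plates), a PRR agonist followed 1 h later, and cells stayed at 37 °C, 5% CO2. Twenty hours on, supernatant was assayed for IRF (QuantiLuc luminescence) and NF-κB (QuantiBlue, 620 nm absorbance), and wells under 70% of agonist-control IncuCyte confluency in both mask sets were marked cytotoxic.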

Test [2] relates to RAW-Dual. Nature of the test: NF-kB SEAP reporter activity, fold change vs agonist alone; cytotoxicity flag (confluency mask): not cytotoxic; higher = enhanced NF-kB activity. Put shortly: as §1
In test [3] the test system is RAW-Dual. Briefly: NF-kB SEAP reporter activity, fold change vs agonist alone; cytotoxicity flag (confluency mask): cytotoxic (confluency <70% of control); higher = enhanced NF-kB activity. Put shortly:
as §1

Setting [4] is: library stock concentration (final ~1000-fold dilution): 10 mM, cytotoxicity flag (confluency mask): not cytotoxic, agonist: Imiquimod (TLR7) […].
The mark [5] stands for this setting: library stock concentration (final ~1000-fold dilution): 10 mM, cytotoxicity flag (confluency mask): not cytotoxic, agonist: MPLA (TLR4) […].
[6] abbreviates: agonist: ODN 1826 (TLR9) 0.5 ug/mL.
[7] abbreviates: agonist: Pam2CSK4 (TLR2/6) 0.1 ug/mL.
[8] abbreviates: agonist: Pam3CSK4 (TLR2/1) 0.1 ug/mL.
[9] abbreviates: library stock concentration (final ~1000-fold dilution): 10 mM, cytotoxicity flag (confluency mask): cytotoxic (confluency <70% of control), agonist: Imiquimod (TLR7) […].
Setting [10] is: library stock concentration (final ~1000-fold dilution): 10 mM, cytotoxicity flag (confluency mask): cytotoxic (confluency <70% of control), agonist: MPLA (TLR4) […].

The full ranking holds about 2,900 compounds; the median of “NF-kB SEAP reporter activity, fold change vs agonist alone” is about 0.99, and the highest 2% start at about 2.6. Only a selection was taken, and the highest values are over-represented in it overall.

With `O=c1c(-c2ccc(O)cc2)coc2cc(OC3OC(CO)C(O)C(O)C3O)ccc12` (stereo not drawn), the “NF-kB SEAP reporter activity” value in the test with RAW-Dual [1] (setting [4]) and with RAW-Dual [1] (setting [5]) was 1.08 throughout.
For the compound `O=c1c(-c2ccc(O)cc2)coc2cc(OC3OC(CO)C(O)C(O)C3O)ccc12` (stereo not drawn) (library stock concentration (final ~1000-fold dilution): 10 mM), the “NF-kB SEAP reporter activity” value came out at 1.62 in the test with RAW-Dual [2] (agonist: LPS (TLR4) 0.1 ug/mL), 1.17 in the test on RAW-Dual [2] (setting [6]), 1.25 in the test on RAW-Dual [2] (setting [7]) and 1.38 in the test with RAW-Dual [2] (setting [8]).
Take `CN(CC(=O)N(Cc1ccc(C2CCCCC2)cc1)c1ccc(C(=O)NO)cc1)S(=O)(=O)c1c(F)c(F)c(F)c(F)c1F`: the figures for the “NF-kB SEAP reporter activity” value with RAW-Dual [1] (setting [4]) and in the test on RAW-Dual [1] (setting [5]) were 1.3 and 1.02, respectively.
In the case of `CN(CC(=O)N(Cc1ccc(C2CCCCC2)cc1)c1ccc(C(=O)NO)cc1)S(=O)(=O)c1c(F)c(F)c(F)c(F)c1F` (library stock concentration (final ~1000-fold dilution): 10 mM), the “NF-kB SEAP reporter activity” value in the test on RAW-Dual [2] (agonist: LPS (TLR4) 0.1 ug/mL) came out at 0.324; with RAW-Dual [2] (setting [6]), 1.53; with RAW-Dual [2] (setting [7]), 0.374; in the test with RAW-Dual [2] (setting [8]), 0.284.
In the case of `CS(=O)(=O)c1ccc(-c2cnc(N)c(C(=O)Nc3ccccc3)n2)cc1`, the results for the “NF-kB SEAP reporter activity” value in the test with RAW-Dual [1] (setting [4]) and in the test on RAW-Dual [1] (setting [5]) were 1.45 and 2.21, respectively.
Taken in the same sequence, the figures for `CN1CCN(S(=O)(=O)c2ccc(-c3cnc(N)c(C(=O)Nc4cccnc4)n3)cc2)CC1` were 1.5 and 2.5.
Take `CS(=O)(=O)c1ccc(C(=O)Nc2ccc(Cl)c(-c3ccccn3)c2)c(Cl)c1` (library stock concentration (final ~1000-fold dilution): 10 mM): the “NF-kB SEAP reporter activity” value in the test on RAW-Dual [2] (agonist: LPS (TLR4) 0.1 ug/mL) amounted to 1.19; with RAW-Dual [2] (setting [6]), 1.4; with RAW-Dual [2] (setting [7]), 0.898; in the test on RAW-Dual [2] (setting [8]) it was 1.01.
`CS(=O)(=O)c1ccc(-c2cnc(N)c(C(=O)Nc3ccccc3)n2)cc1` (library stock concentration (final ~1000-fold dilution): 10 mM): the “NF-kB SEAP reporter activity” value was determined as 4.61 in the test on RAW-Dual [2] (agonist: LPS (TLR4) 0.1 ug/mL), 0.67 in the test on RAW-Dual [2] (setting [6]), 1.02 in the test on RAW-Dual [2] (setting [7]) and 1.48 with RAW-Dual [2] (setting [8]).
With `CS(=O)(=O)c1ccc(C(=O)Nc2ccc(Cl)c(-c3ccccn3)c2)c(Cl)c1`, the “NF-kB SEAP reporter activity” value in the test on RAW-Dual [1] (setting [4]) was 1.07; in the test on RAW-Dual [1] (setting [5]), 0.945.
For `CNCc1ccc(-c2cc(-c3nc(-c4ccc(S(=O)(=O)C(C)C)cc4)cnc3N)on2)cc1` (library stock concentration (final ~1000-fold dilution): 10 mM), the “NF-kB SEAP reporter activity” value in the test with RAW-Dual [2] (agonist: LPS (TLR4) 0.1 ug/mL) is 1.06; in the test on RAW-Dual [2] (setting [6]), 0.943; with RAW-Dual [2] (setting [7]) it was 0.871; with RAW-Dual [2] (setting [8]), 1.05.
Take `CS(=O)(=O)O.Cc1ccc(NC(=O)c2ccc(CN3CCN(C)CC3)cc2)cc1Nc1nccc(-c2cccnc2)n1` (library stock concentration (final ~1000-fold dilution): 10 mM): the “NF-kB SEAP reporter activity” value in the test on RAW-Dual [3] (agonist: LPS (TLR4) 0.1 ug/mL) worked out at 1.29; with RAW-Dual [3] (setting [6]) it was 0.201; in the test on RAW-Dual [3] (setting [7]) it was 1.13; with RAW-Dual [3] (setting [8]), 1.25.
Take `CS(=O)(=O)O.Cc1ccc(NC(=O)c2ccc(CN3CCN(C)CC3)cc2)cc1Nc1nccc(-c2cccnc2)n1`: the “NF-kB SEAP reporter activity” value in the test on RAW-Dual [1] (setting [9]) turned out to be 1.24; with RAW-Dual [1] (setting [10]), 1.46.
As to `CC(C)(C)c1ccc(S(=O)(=O)NCc2ccc(C(=O)Nc3cccnc3)cc2)cc1`, the “NF-kB SEAP reporter activity” value in the test with RAW-Dual [1] (setting [4]) turned out to be 0.865; with RAW-Dual [1] (setting [5]) it was 0.908.
As to `CC(C)(C)c1ccc(S(=O)(=O)NCc2ccc(C(=O)Nc3cccnc3)cc2)cc1` (library stock concentration (final ~1000-fold dilution): 10 mM), the “NF-kB SEAP reporter activity” value in the test on RAW-Dual [2] (agonist: LPS (TLR4) 0.1 ug/mL) amounted to 0.67; in the test on RAW-Dual [2] (setting [6]), 1.1; with RAW-Dual [2] (setting [7]), 0.834; in the test with RAW-Dual [2] (setting [8]), 0.706.
Take `CNCc1ccc(-c2cc(-c3nc(-c4ccc(S(=O)(=O)C(C)C)cc4)cnc3N)on2)cc1`: the “NF-kB SEAP reporter activity” value in the test with RAW-Dual [1] (setting [4]) is 0.858; with RAW-Dual [1] (setting [5]) it was 0.98.
As for `CN1CCN(S(=O)(=O)c2ccc(-c3cnc(N)c(C(=O)Nc4cccnc4)n3)cc2)CC1` (library stock concentration (final ~1000-fold dilution): 10 mM), the “NF-kB SEAP reporter activity” value with RAW-Dual [2] (agonist: LPS (TLR4) 0.1 ug/mL) stood at 4.28; in the test with RAW-Dual [2] (setting [6]) it was 2.61; in the test on RAW-Dual [2] (setting [7]), 1.11; in the test with RAW-Dual [2] (setting [8]) it was 2.07.
As for `CC/C=C\C/C=C\C/C=C\C/C=C\C/C=C\C/C=C\CCC(=O)NCCNC(=O)c1ccccc1O`, the “NF-kB SEAP reporter activity” value was 0.248 in the test with RAW-Dual [1] (setting [9]) and 1.54 in the test with RAW-Dual [1] (setting [10]).
Take `CC/C=C\C/C=C\C/C=C\C/C=C\C/C=C\C/C=C\CCC(=O)NCCNC(=O)c1ccccc1O` (library stock concentration (final ~1000-fold dilution): 10 mM): the “NF-kB SEAP reporter activity” value in the test with RAW-Dual [3] (agonist: LPS (TLR4) 0.1 ug/mL) worked out at 0.318; with RAW-Dual [3] (setting [6]) it was 0.298; with RAW-Dual [3] (setting [7]) it was 0.133; with RAW-Dual [3] (setting [8]) it was 0.184.
With `C=CC(=O)N1CC(N2CCN(C(=O)CNc3cc(C4(C)CC4)c(Cl)cc3O)CC2)C1`, the “NF-kB SEAP reporter activity” value was determined as 0.915 in the test on RAW-Dual [1] (setting [4]) and 0.645 with RAW-Dual [1] (setting [5]).
Take `C=CC(=O)N1CC(N2CCN(C(=O)CNc3cc(C4(C)CC4)c(Cl)cc3O)CC2)C1` (library stock concentration (final ~1000-fold dilution): 10 mM): the “NF-kB SEAP reporter activity” value in the test on RAW-Dual [2] (agonist: LPS (TLR4) 0.1 ug/mL) came to 0.418; with RAW-Dual [2] (setting [6]), 0.542; in the test on RAW-Dual [2] (setting [7]), 0.537; with RAW-Dual [2] (setting [8]), 0.448.
Turning to `Cl.N=C(N)NC(=O)c1nc(Cl)c(N)nc1N.O.O`, the “NF-kB SEAP reporter activity” value was determined as 0.827 in the test on RAW-Dual [1] (library stock concentration (final ~1000-fold dilution): 10 mM water, cytotoxicity flag (confluency mask): not cytotoxic, agonist: Imiquimod (TLR7) […]) and 1.01 in the test on RAW-Dual [1] (library stock concentration (final ~1000-fold dilution): 10 mM water, cytotoxicity flag (confluency mask): not cytotoxic, agonist: MPLA (TLR4) […]).
As to `Cl.N=C(N)NC(=O)c1nc(Cl)c(N)nc1N.O.O` (library stock concentration (final ~1000-fold dilution): 10 mM water), the “NF-kB SEAP reporter activity” value in the test on RAW-Dual [2] (agonist: LPS (TLR4) 0.1 ug/mL) turned out to be 1.07; in the test on RAW-Dual [2] (setting [6]) it was 1.09; with RAW-Dual [2] (setting [7]) it was 0.993; with RAW-Dual [2] (setting [8]), 0.984.
With `Cn1nc(C(C)(C)C)cc1C(=O)NC(Cc1cccc(Cl)c1)C(=O)NCC#N` (stereo not drawn), the “NF-kB SEAP reporter activity” value in the test with RAW-Dual [1] (setting [4]) is 0.765; in the test on RAW-Dual [1] (setting [5]), 1.05.
Taken in the same sequence, the figures for `CC(C)(C)c1cc(C(=O)/C(C#N)=N/Nc2cccc(Cl)c2)no1` were 1.11 and 1.91.
With `Cn1nc(C(C)(C)C)cc1C(=O)NC(Cc1cccc(Cl)c1)C(=O)NCC#N` (stereo not drawn) (library stock concentration (final ~1000-fold dilution): 10 mM), the “NF-kB SEAP reporter activity” value in the test with RAW-Dual [2] (agonist: LPS (TLR4) 0.1 ug/mL) turned out to be 1.13; in the test with RAW-Dual [2] (setting [6]), 1.14; in the test with RAW-Dual [2] (setting [7]) it was 0.947; in the test with RAW-Dual [2] (setting [8]) it was 0.992.
Taken in the same sequence, the figures for `CC(C)(C)c1cc(C(=O)/C(C#N)=N/Nc2cccc(Cl)c2)no1` (library stock concentration (final ~1000-fold dilution): 10 mM) were 4.18, 1.16, 0.423 and 0.673.
